# From the supplement of paper PMC12669032
# Unmarked numbers belong to inactive results.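 Rule for the calls: active = AUC reduced over 20% with Padj below 0.05 in at least 2 of 3 replicates; inactive = otherwise.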
# Key:
# Assay in all cases: growth AUC relative to DMSO control (median of replicates) (fraction); higher = more growth (less inhibition), active = hit call of the paper
# Settings in all cases: 20 µM; 24 h
# Coprococcus comes = tested on: Coprococcus comes
# Method in brief: (§1)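 Starting at OD600 0.05, gut bacterial monocultures in mGAM were grown anaerobically at 37 °C with 20 µM compound (1% DMSO) under pierced gas-permeable seals. OD600 was read every hour for 24 h, and the lowest OD of each curve was set to 0. Area under the growth curve was normalised to the plate median of solvent-only wells, or to row and column medians on the industrial chemical plate, and the median of three biological replicates grown on separate days is given.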
# Escherichia coli ED1a = tested on: Escherichia coli ED1a
# Method in brief: as §1
# Escherichia coli IAI1 = tested on: Escherichia coli IAI1
# Method in brief: as §1
# Eubacterium rectale = tested on: Eubacterium rectale
# Method in brief: as §1
# [1] = tested on: Fusobacterium nucleatum subsp. animalis
# Method in brief: as §1
# Lactobacillus gasseri = tested on: Lactobacillus gasseri
# Method in brief: as §1
# Lactobacillus paracasei = tested on: Lactobacillus paracasei
# Method in brief: as §1
# Odoribacter splanchnicus = tested on: Odoribacter splanchnicus
# Method in brief: as §1
# [2] = tested on: Parabacteroides distasonis
# Method in brief: as §1
# Parabacteroides merdae = tested on: Parabacteroides merdae
# Method in brief: as §1
# Roseburia intestinalis = tested on: Roseburia intestinalis
# Method in brief: as §1
# Streptococcus salivarius = tested on: Streptococcus salivarius
# Method in brief: as §1
SMILES,growth AUC (Coprococcus comes),growth AUC (Escherichia coli ED1a),growth AUC (Escherichia coli IAI1),growth AUC (Eubacterium rectale),growth AUC [1],growth AUC (Lactobacillus gasseri),growth AUC (Lactobacillus paracasei),growth AUC (Odoribacter splanchnicus),growth AUC [2],growth AUC (Parabacteroides merdae),growth AUC (Roseburia intestinalis),growth AUC (Streptococcus salivarius)
O=[N+]([O-])NC1=NCOCN1Cc1cnc(Cl)s1,0.971,0.992,0.997,1.1,1.15,0.809,0.988,1.04,1.01,0.965,0.941,0.85
CC(C)N(C)S(=O)(=O)NC(=O)c1cc(-n2c(=O)cc(C(F)(F)F)n(C)c2=O)c(F)cc1Cl,1.03,1.02,1,1.01,0.98,1.02,1.04,0.99,1.08,1,1.03,0.998
COP(=O)(OC)SCn1c(=O)oc2cc(Cl)cnc21,1.11,1.01,1,0.986,0.983,1.08,1.05,1,1.08,1,1.06,0.978
CO/N=C(/C(=O)OC)c1ccccc1CO/N=C(\C)c1cccc(C(F)(F)F)c1,0.976,0.978,0.985,0.973,0.953,1.1,0.831,1.01,0.887,0.901,1.06,0.998
CCCCc1c(C)nc(NCC)nc1OS(=O)(=O)N(C)C,0.996,0.987,1.01,1.16,0.968,0.931,0.987,0.891,0.598 (active),0.906,1.03,1.02
CC(C)CC(C)c1sccc1NC(=O)c1cn(C)nc1C(F)(F)F (stereo not drawn),0.984,0.998,0.946,1.01,1.04,0.945,1.02,0.782,0.856,0.977,0.998,0.984
COP(=S)(OC)SCn1nnc2ccccc2c1=O,0.997,0.957,0.968,1.07,0.916,0.929,0.968,0.902,0.787,0.944,1.09,0.969
O=C1C=CC(=O)C=C1,1.02,1.01,1.01,0.986,0.983,1.04,1,0.975,1.03,1.01,1.08,0.979
CC(C)(C)N(NC(=O)c1ccc(Cl)cc1)C(=O)c1ccccc1,0.995,1.01,1.01,1,0.913,1.09,1.1,0.988,0.96,0.97,1.08,0.987
CC1(C)CON(Cc2ccccc2Cl)C1=O,1.01,0.965,1.02,1.12,1.05,0.837,1.05,0.899,0.838,0.985,0.896,0.87
CCCCC(O)(Cn1cncn1)c1ccc(Cl)cc1Cl (stereo not drawn),0.946,0.987,0.996,0.783 (active),1.04,0.952,0.936,0.894,1.01,0.931,1,0.991
O=C(Nc1ccccc1-c1ccc(Cl)cc1)c1cccnc1Cl,1,0.981,1.01,0.968,0.956,1.08,0.972,0.86,0.839,0.998,1.01,1.01
N#Cc1c[nH]cc1-c1cccc(Cl)c1Cl,0.948,1.01,0.981,1.06,0.797,1.06,1.07,0.732,0.804,0.941,1.14,0.929
Cc1cc(C)c(C2=C(OC(=O)CC(C)(C)C)C3(CCCC3)OC2=O)c(C)c1,0.974,1.02,1.03,1.04,1.09,0.918,1.14,0.978,0.772 (active),1.04,0.989,0.991
CNC(=O)Oc1cc(C)c(N(C)C)c(C)c1,1.01,0.982,0.978,1,0.952,0.998,0.953,1.08,0.988,0.997,0.962,0.961
CCCSC(=O)N(CCC)CCC,0.994,0.974,0.985,1.01,1,1.01,0.954,1.01,0.995,0.991,0.994,1.04
CC1(C)C(C=C(Cl)Cl)C1C(=O)OC(C#N)c1ccc(F)c(Oc2ccccc2)c1 (mixture of isomers),0.981,0.956,0.991,1.06,0.95,0.782,0.98,0.95,0.96,0.937,0.916,0.974
Clc1ccc(C2(Cn3cncn3)OCCO2)c(Cl)c1,0.966,0.98,0.979,1.03,0.988,0.937,0.946,0.923,1.01,0.954,0.948,0.915
O=C(NC(=O)c1ccccc1Cl)Nc1ccc(OC(F)(F)F)cc1,0.949,0.97,0.952,1.04,0.728,0.856,0.892,1.04,0.965,0.971,0.918,0.951
CCOP(=S)(OCC)SCSP(=S)(OCC)OCC,0.997,0.983,1.01,0.954,1.04,0.988,1.07,1.01,1,0.997,1.09,0.958
Clc1ccc(Cl)cc1,0.985,1,1,1.05,1.1,0.981,0.936,1.03,0.999,1.02,1.01,1.02
CC(Cc1ccc(C(C)(C)C)cc1)CN1C[C@@H](C)O[C@@H](C)C1 (stereo partly drawn),1.03,1.01,1.06,0.983,1.07,1.06,1.07,1.07,0.985,0.999,1.06,0.999
COP1(=S)OCc2ccccc2O1 (stereo not drawn),1,0.991,1,1.08,1.12,0.945,0.997,1.04,1.05,0.999,0.943,1.01
CCCN(CCC)c1c([N+](=O)[O-])cc(S(C)(=O)=O)cc1[N+](=O)[O-],1.03,0.978,0.962,0.974,0.948,0.84,0.988,1.08,0.967,0.936,0.894,0.966
CN/C(=N\[N+](=O)[O-])NCc1cnc(Cl)s1,1.01,1.02,1,1.07,1.09,0.959,1,1.02,0.965,0.975,1.05,1

SMILES,growth AUC (Coprococcus comes),growth AUC (Escherichia coli ED1a),growth AUC (Escherichia coli IAI1),growth AUC (Eubacterium rectale),growth AUC [1],growth AUC (Lactobacillus gasseri),growth AUC (Lactobacillus paracasei),growth AUC (Odoribacter splanchnicus),growth AUC [2],growth AUC (Parabacteroides merdae),growth AUC (Roseburia intestinalis),growth AUC (Streptococcus salivarius)
O=C1C=C(N(Cc2ccc(Cl)nc2)CC(F)F)CO1,1.02,0.971,0.994,0.959,1.05,1,0.869,1.01,0.999,1.01,1.02,0.979
O=[N+]([O-])c1ccccc1,1.03,1.01,1.01,1.07,1.07,1,0.994,1.08,1.03,1.03,0.963,1.01
CC(C)=CC1C(C(=O)OC(C#N)c2cccc(Oc3ccccc3)c2)C1(C)C (mixture of isomers),0.983,1,0.967,0.965,0.921,0.921,1.23,1.01,1,1,0.893,0.988
COP(=S)(OC)Oc1cc(Cl)c(Cl)cc1Cl,0.979,1,0.971,0.945,1.06,1,1.02,0.88,0.936,0.983,0.966,0.994
Nc1nc(N)nc(NC2CC2)n1,1,0.982,0.986,1.04,1.04,0.877,0.959,1.04,1.03,1,0.97,0.981
Clc1c(Cl)c(Cl)c(Cl)c(Cl)c1Cl,1,1.01,1.01,1.02,0.98,1.07,0.936,1.03,1.03,1.03,1.01,0.999
Oc1ccccc1Cl,0.975,1.01,1.01,0.921,0.994,1.05,0.883,0.906,0.995,1,0.965,1.01
Cc1cccc(C)c1N(Cn1cccn1)C(=O)CCl,0.992,0.976,0.952,1.09,1.1,0.928,0.997,1.06,1.01,0.963,0.935,0.999
CCC/C(=N\OCC)C1=C(O)CC(CC(C)SCC)CC1=O (stereo not drawn),0.986,0.986,0.973,0.937,0.867,0.964,0.978,0.979,0.991,0.988,1,1.01
Nc1c([N+](=O)[O-])ccc(Oc2ccccc2)c1Cl,0.903,1.01,1.01,0.887,0.947,1.02,0.832,0.935,0.951,0.912,0.988,0.929
C/C(=N\NC(=O)Nc1cc(F)cc(F)c1)c1ncccc1C(=O)[O-].[Na+],1.01,0.973,0.995,1.12,1.09,0.796,0.975,1.07,0.875,1.01,1.06,0.988
CCOP(=S)(OCC)Oc1ccc(Cl)cc1Cl,1.03,1.01,1.02,0.953,1.03,1,1.07,1.02,1.05,0.997,1.05,1.04
CCCN(CCCl)c1c([N+](=O)[O-])cc(C(F)(F)F)cc1[N+](=O)[O-],0.914,0.983,0.987,0.942,1.05,0.875,1.06,1.13,0.962,0.955,0.989,0.928
CCCSP(=S)(OCC)Oc1ccc(Cl)cc1Cl (stereo not drawn),1,1.05,1.01,1.04,1.11,1.01,0.984,0.778,0.984,1.01,1.08,0.973
CCCC1COC(Cn2cncn2)(c2ccc(Cl)cc2Cl)O1 (stereo not drawn),0.941,0.979,0.972,0.545 (active),1,0.968,0.936,0.977,0.837,0.855,0.995,0.964
CC1(C)[C@H](C(=O)O[C@H](C#N)c2cccc(Oc3ccccc3)c2)[C@@H]1/C=C\C(=O)OC(C(F)(F)F)C(F)(F)F,1.03,1.01,1.1,0.984,0.986,1.12,0.984,1.03,0.994,1.01,0.962,1.07
O=C(O)C(F)(F)C(F)(F)C(F)(F)C(F)(F)C(F)(F)C(F)(F)C(F)(F)C(F)(F)C(F)(F)F,0.991,1.01,1.01,0.892,1.01,1.01,1.03,0.993,0.913,0.97,0.96,0.942
O=[N+]([O-])c1c(Cl)c(Cl)cc(Cl)c1Cl,1.01,0.99,1.02,0.954,0.983,1.14,0.927,1.02,0.986,1.01,1.06,1
COP(=O)(OC)O/C(=C\Cl)c1ccc(Cl)cc1Cl,1.06,1.01,1,1.09,1.09,0.97,1.02,1.02,0.957,1.01,1.03,1
CC(C)N(C(=O)SCC(Cl)=C(Cl)Cl)C(C)C,0.981,0.977,0.977,1.08,1.01,0.948,1,0.944,0.872,0.947,1.01,0.996
CCOP(=S)(Oc1cnc(C(C)(C)C)nc1)OC(C)C (stereo not drawn),0.998,1.01,0.985,0.811,1.02,1.11,0.988,1.07,1.03,0.995,1.01,0.994
Cc1cc(C)nc(NC(=O)NS(=O)(=O)c2ccccc2C(=O)OC2COC2)n1,0.97,0.986,0.983,1.07,1.02,0.884,1.08,1.01,1.02,0.997,0.985,0.909
O=C1CCc2cccc3c2N1CC3,1.03,1,0.966,1.06,1.08,0.889,0.983,1.04,1.03,0.971,0.989,0.941
C/C(=N/Nc1nc(C)cc(C)n1)c1ccccc1C,0.957,1.02,1.04,0.495 (active),1.16,0.994,1.1,0.666,1.07,1.07,0.715 (active),0.999
